Assay results as given in PubChem BioAssay (NCATS).
Inconclusive results are not listed. Calls of active or inactive are those of the source. Calls follow the shape of the full dose curve.

Tests used:
[1] = qHTS drug screen for cell cycle checkpoint inhibitors in PARPi-resistant BRCA-mutant ovarian cancer cell lines. (AID 1963452); settings: PEO1/OlaR viability, CellTiter-Glo luminescence, 96 h; for Z-AUC: stronger effect = lower value
In short: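 PEO1, PEO4 and PEO1/OlaR ovarian cancer cells, 600 per well, exposed 96 h at 37C to a dilution series. Viability read by CellTiter-Glo luminescence, normalized to DMSO and empty wells; activity summarized as Z-AUC.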

[2] = qHTS for identification of novel therapeutic agents for treatment of microphthalmiaassociated transcription factor (MiT) renal cell carcinoma (RCC) (AID 1963991); settings: CellTiter-Glo, 48 h; for Potency: active = Z-AUC below -0.8 in all three lines; for z-score: stronger effect = lower value
In short: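 Viability of three TFE3-fusion renal carcinoma lines measured by CellTiter-Glo after 48 h treatment with each of 1912 compounds at 11 concentrations. Responses scaled between DMSO (100%) and empty wells (0%) before curve fitting.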

[3] = measured here: PEO1 parental Z-AUC
[4] = TFE3-RCC UOK109 viability, measured here: UOK109 Z-AUC
[5] = TFE3-RCC viability, measured here: UOK124 Z-AUC
[6] = TFE3-RCC viability, measured here: UOK145 Z-AUC
Potency is read from the fitted curve at half-maximal effect.

With `Cn1cc(CNCC2CCN(c3ncc(C(=O)NO)cn3)CC2)c2ccccc21` as the molecule, how does the Potency [1] read?
Its Potency is 195 nM (active).

What about the Z-AUC [1, 3] of the same molecule?
Its Z-AUC is -1.95.

And the Z-AUC ([1]; measured here: PEO4 Z-AUC)?
The Z-AUC was -1.89.

And the Potency ([2]; TFE3-RCC UOK109 viability)?
The Potency was 166 nM (active).

What about the z-score [2, 4] of the same molecule?
The z-score was -1.71.

And the z-score [2, 5]?
Its z-score is -4.28.

What about the z-score [2, 6] of the same molecule?
The z-score was -1.68.

For `CC(=O)O[C@H]1C[C@@H]2CC[C@H]3[C@H]4C[C@H]([N+]5(C)CCCCC5)[C@@H](OC(C)=O)[C@@]4(C)CC[C@@H]3[C@@]2(C)C[C@H]1[N+]1(C)CCCCC1`, which Z-AUC [1] is on record?
The Z-AUC was 0.98 (inactive).

What about the Z-AUC [1, 3] of the same molecule?
Its Z-AUC is 1.06.

What about the Z-AUC ([1]; measured here: PEO4 Z-AUC) of the same molecule?
Its Z-AUC is 1.25.

What about the z-score [2, 4] of the same molecule?
Its z-score is 0.763.

And the z-score [2, 5]?
The z-score was 0.611.

What about the z-score [2, 6] of the same molecule?
Its z-score is -1.4.

Which Potency [1] does the source give for `COC[C@H](NC(=O)c1cnc(C)s1)C(=O)N[C@@H](COC)C(=O)N[C@@H](Cc1ccccc1)C(=O)[C@@]1(C)CO1` here?
The Potency was 138 nM (active).

What about the Z-AUC [1, 3] of the same molecule?
Its Z-AUC is -2.62.

And the Z-AUC ([1]; measured here: PEO4 Z-AUC)?
The Z-AUC was -3.23.

What about the Potency ([2]; TFE3-RCC UOK109 viability) of the same molecule?
Its Potency is 3720 nM (active).

What about the z-score [2, 4] of the same molecule?
Its z-score is -1.27.

What about the z-score [2, 5] of the same molecule?
The z-score was -0.856.

And the z-score [2, 6]?
Its z-score is -2.57.

For `N#Cc1c(NC(=O)c2cccc3ccccc23)sc2c1CCCC2`, which Z-AUC [1] is on record?
Its Z-AUC is -0.477 (inactive).

And the Z-AUC [1, 3]?
The Z-AUC was -0.695.

And the Z-AUC ([1]; measured here: PEO4 Z-AUC)?
The Z-AUC was -0.753.

What about the Potency ([2]; TFE3-RCC UOK109 viability) of the same molecule?
Its Potency is 833 nM (active).

And the z-score [2, 4]?
The z-score was -1.37.

What about the z-score [2, 5] of the same molecule?
Its z-score is -1.52.

And the z-score [2, 6]?
Its z-score is -1.31.

With `COC(=O)[C@H](CCCN=C(N)N)NS(=O)(=O)c1ccc(C)cc1` as the molecule, how does the Z-AUC [1] read?
The Z-AUC was 1.53 (inactive).

What about the Z-AUC [1, 3] of the same molecule?
The Z-AUC was 1.46.

And the Z-AUC ([1]; measured here: PEO4 Z-AUC)?
The Z-AUC was 1.

What about the z-score [2, 4] of the same molecule?
The z-score was 0.843.

And the z-score [2, 5]?
The z-score was 0.187.

What about the z-score [2, 6] of the same molecule?
The z-score was 0.701.

Which Z-AUC [1] does the source give for `COc1cc(OC)c(NC(=O)Nc2cc(C)on2)cc1Cl` here?
The Z-AUC was 1.05 (inactive).

And the Z-AUC [1, 3]?
Its Z-AUC is 1.02.

What about the Z-AUC ([1]; measured here: PEO4 Z-AUC) of the same molecule?
The Z-AUC was 1.3.

What about the z-score [2, 4] of the same molecule?
Its z-score is 0.422.

What about the z-score [2, 5] of the same molecule?
Its z-score is 0.71.

What about the z-score [2, 6] of the same molecule?
The z-score was 0.616.

With `COc1ccc(S(=O)(=O)Nc2cccnc2Nc2ccc(O)cc2)cc1` as the molecule, how does the Potency [1] read?
The Potency was 1380 nM (active).

What about the Z-AUC [1, 3] of the same molecule?
Its Z-AUC is -1.73.

And the Z-AUC ([1]; measured here: PEO4 Z-AUC)?
Its Z-AUC is -1.84.

And the Potency ([2]; TFE3-RCC UOK109 viability)?
Its Potency is 132 nM (active).

What about the z-score [2, 4] of the same molecule?
Its z-score is -0.858.

What about the z-score [2, 5] of the same molecule?
Its z-score is -1.8.

And the z-score [2, 6]?
Its z-score is -1.74.

Which Potency [1] does the source give for `COc1cc([C@@H]2c3cc4c(cc3[C@H](O)[C@H]3COC(=O)[C@@H]23)OCO4)cc(OC)c1OC` here?
Its Potency is 1230 nM (active).

What about the Z-AUC [1, 3] of the same molecule?
The Z-AUC was -1.51.

What about the Z-AUC ([1]; measured here: PEO4 Z-AUC) of the same molecule?
Its Z-AUC is -1.58.

And the Potency ([2]; TFE3-RCC UOK109 viability)?
The Potency was 83.3 nM (active).

And the z-score [2, 4]?
Its z-score is -1.41.

What about the z-score [2, 5] of the same molecule?
The z-score was -1.77.

What about the z-score [2, 6] of the same molecule?
Its z-score is -1.2.

Which z-score [2, 4] does the source give for `CN1[C@H]2CC(OC(=O)[C@@H](CO)c3ccccc3)C[C@H]1[C@H]1O[C@H]12` (some centres undefined) here?
Its z-score is 0.573.

And the z-score [2, 5]?
Its z-score is 0.895.

And the z-score [2, 6]?
The z-score was 0.977.

Which results are given for `O=C(O)[C@H](CC(=O)N1C[C@@H]2CCCC[C@H]2C1)Cc1ccccc1`?
z-score [2, 4]: 0.946; z-score [2, 5]: 0.446; z-score [2, 6]: 0.344

For `CC(C)OC(=O)[C@H](C)N[P@](=O)(OC[C@H]1O[C@@H](n2ccc(=O)[nH]c2=O)[C@](C)(F)[C@H]1O)Oc1ccccc1`, which z-score [2, 4] is on record?
Its z-score is 0.488.

What about the z-score [2, 5] of the same molecule?
Its z-score is 1.3.

And the z-score [2, 6]?
The z-score was 0.519.

Which z-score [2, 4] does the source give for `CC(=O)OCC(=O)[C@@]1(O)CC[C@H]2[C@@H]3CCC4=CC(=O)CC[C@]4(C)[C@@H]3C(=O)C[C@@]21C` here?
The z-score was -0.147.

And the z-score [2, 5]?
The z-score was 0.413.

And the z-score [2, 6]?
The z-score was 0.581.

With `N[C@H]1CN(c2c(F)cc3c(=O)c(C(=O)O)cn(C4C[C@@H]4F)c3c2Cl)CC12CC2` (some centres undefined) as the molecule, how does the z-score [2, 4] read?
The z-score was 0.717.

What about the z-score [2, 5] of the same molecule?
The z-score was 1.4.

And the z-score [2, 6]?
The z-score was -0.145.

With `CCN1CCN(C(=O)N[C@H](C(=O)N[C@@H]2C(=O)N3C(C(=O)O)=C(CSc4nnnn4C)CS[C@@H]23)c2ccc(O)cc2)C(=O)C1=O` as the molecule, how does the z-score [2, 4] read?
Its z-score is 3.06.

What about the z-score [2, 5] of the same molecule?
The z-score was 1.43.

And the z-score [2, 6]?
The z-score was 2.48.

Which results are given for `C[C@@H]1[C@H](C)CC[C@]2(C(=O)O)CC[C@]3(C)C(=CC[C@@H]4[C@@]5(C)C[C@@H](O)[C@H](O)[C@@](C)(CO)[C@H]5CC[C@]43C)[C@@H]12`?
z-score [2, 4]: 0.114; z-score [2, 5]: 0.271; z-score [2, 6]: 0.0304
